Abeta rescue – qHTS for compounds that reverse cellular toxicity of Amyloid beta (A-beta) peptide in yeast: Primary Screen; Potency, µM (series often up to 46.1 µM), actives largely listed as activators; yeast expressing A-beta42, growth rescue, OD600, 48 h; response scale: 0% DMSO, 100% iron-clioquinol control; 0.063% of 410,000 active; AID 1347071, 2019; also: nearly all actives have a fitted effect of over 55% in size
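Yeast A-beta toxicity model in growth medium with pinned compounds, 48 h at 30 C; growth read as absorbance at 600 nm. Normalized to FeCl3/clioquinol equimolar mix (positive) and DMSO (negative).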
Mito fusion act – qHTS Assay for Small Molecule Inhibitors of Mitochondrial Division or Activators of Mitochondrial Fusion. S. cerevisiae fusion-defective mutant growth rescue, CellTiterGlo 48 h. Potency, µM (highest dose often 46.1 µM), inactives show at the top dose growth rescue (activation), actives largely listed as activators. 0.23% of 320,000 active. AID 485298, 2010; also: % of control where 0% means no effect; nearly all actives have a fitted effect of over 45% in size
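Read-out: ATP-based luminescence (CellTiterGlo, 10 min ambient) reporting growth of fusion-defective ts yeast after 48 hours at 37C on glycerol/ethanol YPEG medium in the presence of compound.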
TDP43 rescue – qHTS of TDP-43 Inhibitors. TDP-43 expressing yeast growth rescue, BacTiter-Glo, 24 h. Potency, µM (titrated, usually from 46.1 µM), without a hit: at the highest dose growth rescue (activation), hits mostly activators. 1.8% of 410,000 active; also: % of control where 0% means no effect; nearly all actives have a fitted effect of over 50% in size
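Cell-based yeast growth screen: TDP-43 expression induced in galactose, inoculum OD600=0.02 after raffinose pregrowth to mid-log. Read-out BacTiter-Glo luminescence at 24 hr, 30 deg C; inhibition of toxicity seen as signal increase.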
aSyn yeast inh – qHTS of alpha-syn Inhibitors; 0.14% of 370,000 active; Potency, µM (top dose mostly 46.1 µM), for the others: at the highest dose growth rescue (activation), actives largely listed as activators; Yeast expressing alpha-synuclein, growth rescue, BacTiter-Glo, 24 h; also: % of control where 0% means no effect; nearly all actives have a fitted effect of over 65% in size
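Rescue of yeast growth: cells expressing toxic alpha-synuclein, induced in galactose at OD600 0.02, incubated with compound 24 h at 30 C. ATP luminescence quantified growth; inhibitors of toxicity appear as activators.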
FUS suppressor – qHTS for Suppressors of FUS Proteinopathy: Primary screen using FUS-linked yeast assay | 0.24% of 390,000 active | Potency, µM (titrated, usually from 76.6 µM), actives largely listed as activators | AID 1347120, 2019 | S. cerevisiae FUS-expressing, growth rescue, OD600, 24 h;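 also: plate controls were DMSO vehicle for no effect and reference control for full effect; nearly all actives have a fitted effect of over 55% in size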
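Yeast expressing FUS under galactose induction, OD 0.005 in 2% galactose medium; compounds in a dilution series, 24 h at 30C. Growth rescue by absorbance at 600 nm; CP55940 positive control, DMSO negative.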
Starred values were filed as active, the others as inactive; i = inactive; ? = inconclusive; / = no result shown; [ ] = another dose, or the depositor's remark. An excerpt weighted towards active compounds, which were near 2.2% of everything screened. Calls follow the shape of the dose curve; as a rule, active = well fitted curve in the direction sought with a large enough effect; inconclusive = small, poorly fitted or top-dose-only effect, or another doubt; inactive = no such curve, though single readings can be large; an effect the other way counts as inactive or inconclusive. Potency is read from the fitted curve at half-maximal effect.

SMILES	Abeta rescue	Mito fusion act	TDP43 rescue	aSyn yeast inh	FUS suppressor
S=C(Nc1ccc(Cl)c(Cl)c1)NC1CCCCC1	i	23%	-2%	-16%	i
Cc1cc(OCCn2nc(C(=O)O)c3ccccc3c2=O)ccc1C(C)C	i	7%	21%	-15%	i
COc1ccccc1C(=O)OCn1nnc2ccccc2c1=O	i	9%	22%	2%	i
CCCCS/C(=C(/C#N)C(N)=O)c1cc2c([nH]1)CCCC2	i	13µM*	?	10%	i
COc1ccc(CCC(=O)NCc2ccc3c(c2)CCN3C(=O)c2cccc(C)c2)cc1	i	/	25µM*	/	?
Cn1nnnc1N=N/C(=N/Nc1ccccc1)c1ccccc1	?	6%	?	3.2µM*	i
O=C(Nc1nnc(S(=O)(=O)N2CCc3ccccc32)s1)c1cccc(Cl)c1	i	/	9%	/	i
COc1ccc(/C=C/C(=O)N2CCC(c3nc4ccccc4o3)CC2)cc1OC	i	/	16µM*	/	?
O=C(/C=C/c1ccccc1)Nc1nc2n(n1)C(c1ccc(F)cc1)C=C(c1ccccc1)N2 (configuration not stated)	i	/	17%[9.22 µM]	/	?
CC(NC(=S)NCc1ccc(F)cc1)C12CC3CC(CC(C3)C1)C2 (configuration not stated)	5.6µM*	2%	-6%	3%	i
CCN(CC(=O)Nc1ccc(NC(C)=O)cc1)C(=O)c1ccc(COc2ccc(C(C)(C)C)cc2)cc1	i	/	14%	4%	i
Cc1nc(Nc2ccccc2O)c2oc3ccccc3c2n1	i	-8%	12%	-2%	i
Cc1cccc(OCC(=O)N2CCN(c3nnc(-c4ccccc4)c4ccccc34)CC2)c1	?	?	25µM*	2%	i
CCOc1cc(C(=O)O/N=C(\N)c2ccccn2)cc(OCC)c1OCC	i	-1%	13%	-24%	i
Clc1ccc(C2=Nn3c(nnc3-c3n[nH]c4c3CCC4)SC2)cc1	i	13%	-12%	-4%	i
N#CC(C#N)=C1C=CC=CN1/C(=C\c1ccccc1)C(=O)c1cccs1	i	15%	4.5µM*	?	i
CC(C)(C)OC(=O)/C=C/[C@@H](CC1CCCC1)Sc1ccc(C(C)(C)C)cc1	/	/	/	/	i
CC(C)N(Cc1nnc(-c2ccccc2Cl)o1)C(=O)COc1cccc(Cl)c1	i	/	4%	0%	i
COc1ccc(NC(=O)C2Cc3c(-c4ccc5c(c4)OCO5)ccnc3O2)cc1 (configuration not stated)	i	/	25µM*	15%	i
COC(=O)C1=C(C)N(Cc2ccccc2)C(=S)N[C@H]1c1cccc(F)c1	i	13%	11µM*	?	?
Cc1cc(C)c(S(=O)(=O)NCC(c2cccs2)S(=O)(=O)c2ccccc2)c(C)c1 (configuration not stated)	i	/	2.8µM*	/	i
COc1ccc(/C(O)=C/C(=O)C(=O)Nc2c(C)n(C)n(-c3ccccc3)c2=O)cc1	i	-4%	0%	0%	28µM*
Cc1ccc(C(=O)CCC(=O)OC(C)C(=O)NC2CCCCC2C)cc1 (configuration not stated)	i	6%	-1%	-5%[1.84 µM]	i
N/C(=N\OC(=O)c1cccc(Br)c1)c1ccccc1	i	-3%	13µM*	-22%	i
COc1cccc(C(=O)NCCc2sc(-c3cccc(C)c3)nc2C)c1	i	/	25µM*	-8%	?
